# The supplement of paper PMC8728848
# Shown is part of a subset that was picked to be rich in the strongest signals.
# Columns and labels:
# Assay in all cases: glycan array binding signal (z-score within array); higher = stronger binding
# Settings in all cases: glycan notation: IUPAC condensed, linker removed
# [1] = molecular target: Fuc(a1-2)Gal(b1-3)GalNAc(b1-4)[Neu5Ac(a2-3)]Gal(b1-4)Glc
# Procedure, shortened: (§1)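 Negative Z-scores can be read as non-binding. The Z-score is calculated within each array and then averaged across arrays of one protein sequence at different concentrations or buffers and across linkers. Arrays, 3228 in all, were curated from the Consortium for Functional Glycomics database and kept only where the protein sequence was available.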
# [2] = molecular target: Fuc(a1-2)Gal(b1-3)[Fuc(a1-4)]GlcNAc(b1-2)Man(a1-3)[Fuc(a1-2)Gal(b1-3)[Fuc(a1-4)]GlcNAc(b1-2)Man(a1-3)]Man(b1-4)GlcNAc(b1-4)GlcNAc
# Procedure, shortened: as §1
# [3] = molecular target: Fuc(a1-2)Gal(b1-3)[Fuc(a1-4)]GlcNAc(b1-3)[Gal(b1-4)GlcNAc(b1-6)]Gal(b1-4)Glc
# Procedure, shortened: as §1
# [4] = molecular target: Fuc(a1-2)Gal(b1-4)GlcNAc(b1-2)Man(a1-3)[Fuc(a1-2)Gal(b1-4)GlcNAc(b1-2)Man(a1-6)]Man(b1-4)GlcNAc(b1-4)[Fuc(a1-6)]GlcNAc
# Procedure, shortened: as §1
# [5] = molecular target: Fuc(a1-2)Gal(b1-4)[Fuc(a1-3)]GlcNAc(b1-3)GalNAc
# Procedure, shortened: as §1
# [6] = molecular target: Fuc(a1-2)Gal(b1-4)[Fuc(a1-3)]GlcNAc(b1-3)[Neu5Ac(a2-6)Gal(b1-4)GlcNAc(b1-6)]Gal(b1-4)Glc
# Procedure, shortened: as §1
# [7] = molecular target: Fuc(a1-2)[Gal(a1-3)]Gal(b1-4)[Fuc(a1-3)]GlcNAc
# Procedure, shortened: as §1
# [8] = molecular target: Fuc(a1-2)[GalNAc(a1-3)]Gal(b1-4)GlcNAc(b1-2)Man(a1-3)[Fuc(a1-2)[GalNAc(a1-3)]Gal(b1-4)GlcNAc(b1-2)Man(a1-6)]Man(b1-4)GlcNAc(b1-4)[Fuc(a1-6)]GlcNAc
# Procedure, shortened: as §1
# [9] = molecular target: Fuc(a1-2)[GalNAc(a1-3)]Gal(b1-4)[Fuc(a1-3)]GlcNAc(b1-3)GalNAc
# Procedure, shortened: as §1
# Fuc(a1-3)GlcNAc = molecular target: Fuc(a1-3)GlcNAc
# Procedure, shortened: as §1
# [10] = molecular target: Fuc(a1-3)[Gal(b1-4)]GlcNAc(b1-2)Man(a1-3)[Fuc(a1-3)[Gal(b1-4)]GlcNAc(b1-2)Man(a1-6)]Man(b1-4)GlcNAc(b1-4)GlcNAc
# Procedure, shortened: as §1
# Gal(a1-3)Gal(b1-3)GlcNAc = molecular target: Gal(a1-3)Gal(b1-3)GlcNAc
# Procedure, shortened: as §1
# [11] = molecular target: Gal(a1-3)Gal(b1-3)GlcNAc(b1-2)Man
# Procedure, shortened: as §1
# [12] = molecular target: Gal(a1-3)Gal(b1-3)[Fuc(a1-4)]GlcNAc(b1-2)Man(a1-3)[Gal(a1-3)Gal(b1-3)[Fuc(a1-4)]GlcNAc(b1-2)Man(a1-6)]Man(b1-4)GlcNAc(b1-4)GlcNAc
# Procedure, shortened: as §1
# [13] = molecular target: Gal(a1-3)Gal(b1-4)GlcNAc(b1-2)Man(a1-3)[Gal(a1-3)Gal(b1-4)GlcNAc(b1-2)Man(a1-6)]Man(b1-4)GlcNAc(b1-4)GlcNAc
# Procedure, shortened: as §1
# [14] = molecular target: Gal(a1-3)Gal(b1-4)GlcNAc(b1-6)GalNAc
# Procedure, shortened: as §1
# Gal(b1-2)Gal = molecular target: Gal(b1-2)Gal
# Procedure, shortened: as §1
# [15] = molecular target: Gal(b1-3)GlcNAc(b1-3)Gal(b1-4)GlcNAc(b1-2)[Gal(b1-3)GlcNAc(b1-3)Gal(b1-4)GlcNAc(b1-6)]Man(a1-6)[Gal(b1-3)GlcNAc(b1-3)Gal(b1-4)GlcNAc(b1-2)Man(a1-3)]Man(b1-4)GlcNAc(b1-4)[Fuc(a1-6)]GlcNAc
# Procedure, shortened: as §1
# [16] = molecular target: Gal(b1-3)GlcNAc(b1-3)GalNAc
# Procedure, shortened: as §1
# [17] = molecular target: Gal(b1-3)[Fuc(a1-4)]GlcNAc(b1-2)Man(a1-3)[Gal(b1-3)[Fuc(a1-4)]GlcNAc(b1-2)Man(a1-6)]Man(b1-4)GlcNAc(b1-4)[Fuc(a1-6)]GlcNAc
# Procedure, shortened: as §1
# [18] = molecular target: Gal(b1-3)[Fuc(a1-4)]GlcNAc(b1-6)GalNAc
# Procedure, shortened: as §1
# [19] = molecular target: Gal(b1-3)[Neu5Ac(a2-6)]GlcNAc(b1-4)Gal(b1-4)Glc
# Procedure, shortened: as §1
# [20] = molecular target: Gal(b1-4)GlcNAc(b1-2)Man(a1-3)[Gal(b1-4)GlcNAc(b1-2)Man(a1-6)]Man(b1-4)GlcNAc(b1-4)[Fuc(a1-6)]GlcNAc
# Procedure, shortened: as §1
# [21] = molecular target: Gal(b1-4)GlcNAc(b1-2)[Gal(b1-4)GlcNAc(b1-4)]Man(a1-3)[GlcNAc(b1-4)][Gal(b1-4)GlcNAc(b1-2)[Gal(b1-4)GlcNAc(b1-6)]Man(a1-6)]Man(b1-4)GlcNAc(b1-4)GlcNAc
# Procedure, shortened: as §1
# [22] = molecular target: Gal(b1-4)GlcNAc(b1-2)[Gal(b1-4)GlcNAc(b1-6)]Man(a1-6)[Gal(b1-4)GlcNAc(b1-2)Man(a1-3)]Man(b1-4)GlcNAc(b1-4)GlcNAc
# Procedure, shortened: as §1
# [23] = molecular target: Gal(b1-4)GlcNAc(b1-3)Gal(b1-4)GlcNAc(b1-2)Man(a1-3)[Gal(b1-4)GlcNAc(b1-3)Gal(b1-4)GlcNAc(b1-2)Man(a1-6)]Man(b1-4)GlcNAc(b1-4)GlcNAc
# Procedure, shortened: as §1
# [24] = molecular target: Gal(b1-4)GlcNAc(b1-3)Gal(b1-4)GlcNAc(b1-2)Man(a1-3)[Gal(b1-4)GlcNAc(b1-3)Gal(b1-4)GlcNAc(b1-2)Man(a1-6)]Man(b1-4)GlcNAc(b1-4)[Fuc(a1-6)]GlcNAc
# Procedure, shortened: as §1
# [25] = molecular target: Gal(b1-4)GlcNAc(b1-3)Gal(b1-4)GlcNAc(b1-3)Gal(b1-4)GlcNAc(b1-2)Man(a1-3)[Gal(b1-4)GlcNAc(b1-3)Gal(b1-4)GlcNAc(b1-3)Gal(b1-4)GlcNAc(b1-2)Man(a1-6)]Man(b1-4)GlcNAc(b1-4)GlcNAc
# Procedure, shortened: as §1
# [26] = molecular target: Gal(b1-4)GlcNAc(b1-3)Gal(b1-4)GlcNAc(b1-3)Gal(b1-4)GlcNAc(b1-2)Man(a1-3)[Gal(b1-4)GlcNAc(b1-3)Gal(b1-4)GlcNAc(b1-3)Gal(b1-4)GlcNAc(b1-2)Man(a1-6)]Man(b1-4)GlcNAc(b1-4)[Fuc(a1-6)]GlcNAc
# Procedure, shortened: as §1
# [27] = molecular target: Gal(b1-4)GlcNAc(b1-3)[Fuc(a1-3)GlcNAc(b1-6)]Gal(b1-4)Glc
# Procedure, shortened: as §1
binder,measurement,setting,value
Pbx2CASH domain (Cryptococcus neoformans) (protein) GIPGPNRLYRLSGPIIFTAADQEIATYGYPTGSERAVLRVEGRNTATAIQGDCRRCARVSVKNLVVDGNRKKLGRMRDFQLATGLVVLGGNEGQSIQNSWIKNPRGFTAIHIREGDKLQCSGARVEKNEIGPVGEEYDPEKDGDDPEMSPLGRPLADGVSIACRDSFIRDNTFRDNTDAAIVVYCSPGTLIHA,glycan array binding signal (z-score),[1],-0.327
same,glycan array binding signal (z-score),[2],0.448
same,glycan array binding signal (z-score),[3],-0.27
same,glycan array binding signal (z-score),[4],0.625
same,glycan array binding signal (z-score),[5],5.37
same,glycan array binding signal (z-score),[6],0.299
same,glycan array binding signal (z-score),[7],-0.331
same,glycan array binding signal (z-score),[8],-0.315
same,glycan array binding signal (z-score),[9],2.74
same,glycan array binding signal (z-score),Fuc(a1-3)GlcNAc,-0.751
same,glycan array binding signal (z-score),[10],-0.141
same,glycan array binding signal (z-score),Gal(a1-3)Gal(b1-3)GlcNAc,0.751
same,glycan array binding signal (z-score),[11],1.4
same,glycan array binding signal (z-score),[12],2.46
same,glycan array binding signal (z-score),[13],0.227
same,glycan array binding signal (z-score),[14],-0.025
same,glycan array binding signal (z-score),Gal(b1-2)Gal,-0.585
same,glycan array binding signal (z-score),[15],2.19
same,glycan array binding signal (z-score),[16],0.422
same,glycan array binding signal (z-score),[17],-0.077
same,glycan array binding signal (z-score),[18],1.39
same,glycan array binding signal (z-score),[19],-0.128
same,glycan array binding signal (z-score),[20],-0.487
same,glycan array binding signal (z-score),[21],0.057
same,glycan array binding signal (z-score),[22],-0.632
same,glycan array binding signal (z-score),[23],3.98
same,glycan array binding signal (z-score),[24],0.897
same,glycan array binding signal (z-score),[25],6.89
same,glycan array binding signal (z-score),[26],0.266
same,glycan array binding signal (z-score),[27],-0.704
